Measurements as given in PubChem BioAssay AID1498 (National Center for Advancing Translational Sciences (NCATS), 2009).
Records with an inconclusive call do not appear. Active and inactive are the calls of the source. Calls come from the whole dose curve.

Assay: Confirmation Concentration-Response Assay for Modulators of Lamin A Splicing
Settings: HeLa lamin A splicing GFP/RFP minigene, Acumen, 48 h; RFP activity: RFP channel at top concentration, at 46.1 µM; ratio activity: GFP/RFP ratio at top concentration, at 46.1 µM; series mostly up to 46.1 µM; GFP activity change, negative = decrease: at the top concentration
Text: NCGC Assay Overview: Hutchinson-Gilford Progeria Syndrome (HGPS) is a pediatric premature aging disease caused by a spontaneous mutation in the lamin A/C (LMNA) gene. The mutation activates a cryptic splice site in the LMNA pre-mRNA which results in production of a pre-lamin A protein that cannot be processed properly. The mutant protein accumulates in the nucleus and negatively affects numerous cellular functions. Correction of the splicing defect in HGPS patient cells using a targeted oligonucleotide (exo11) leads to reversal of the cellular disease phenotypes. To identify small molecule modulators of aberrant LMNA splicing, a homogenous assay was constructed in HeLa cells that used a GFP containing minigene to report on correction of aberrant splicing in lamin A and a RFP (DsRed2) to report on cell viability, uniformity and nonspecific effects on the assay signal. This assay was adapted to laser-scanning microplate cytometry (Acumen, TTP Labtech) where miniaturization of the assay to a 1,536-well plate format was possible. Select compounds active in the primary screen (AID 1487) were chosen for confirmation based on potency, efficacy, SAR and activity in other assays in PubChem and at NCGC. References: Bowen, W. P.; Wylie, P. G. Application of Laser-Scanning Fluorescence Microplate Cytometry in High Content Screening. Assay Drug Dev Technol 2006;4:209-221. Scaffidi P, Misteli T. Reversal of the cellular phenotype in the premature aging disease Hutchinson-Gilford progeria syndrome. Nat. Med. 2005;11:440-445.
NCGC Assay Protocol Summary: Reagents/Controls: Stable clones expressing DsRed2 and lamin A-EGFP were generated by Cell and Molecular Technologies in S3 HeLa cells. HeLa cells were prepared for the assay when they were 70-90% confluent. The cells were counted and resuspended in Opti-MEM I (no phenol red; Gibco), 2% FBS, 1% penicillin/ streptomycin (Gibco) at concentration of 120 cells/uL concentration. The suspension was passed through a Falcon basket filter with pore size 40um (Beckton Dickson). Control titrations: column […] 1536-well plate contained a sixteen point titration (1:2 dilutions) in duplicate of ancitabine (Sigma: A8598) beginning at 40 uM final concentration. Column 2 contained a sixteen point titration (1:2 dilutions) of cycloheximide beginning at 1.4 mM final concentration. Column 3 contained ancitabine at 40 uM and column 4 contained was the vehicle control (0.5% DMSO final concentration). Assay Steps: 5 uL of HeLa cells were plated in Aurora LoBase black clear bottom (cyclic-olefin polymer) 1536-well plates at a final density of 600 cells/well. Controls and library compounds were added with a 1536-well pin array using the Kalypsys pin-tool. The plates were then incubated for 48 hrs in a cell-culture incubator (37 °C; 5% CO2, 98% humidity). Following incubation the plates were read on the Acumen Explorer using the 488 nm laser. Data was collected on objects between 10 and 100 um in size. Cell objects were defined by a 15 um width x 10 um depth filter. The ratio of the total object intensity in PMT1 (500-530 nm emission; GFP) over PMT3 (575-640 nm emission; RFP) was calculated for analysis. Keywords: NIH Roadmap, MLSCN, MLI, MLSMR, qHTS, NCGC, lamin A, Progeria, RNA splicing.

| SMILES | ratio activity [%] | GFP activity change, negative = decrease | RFP activity [%] |
| --- | --- | --- | --- |
| Cc1cccc(C)c1OC[C@H](C)N | -11.5 | -32.5% (inactive) | -24.1 |
| O=C(c1ccc(Cl)c(Cl)c1)N1CCC(=O)N(C(COCc2cccc(C(F)(F)F)c2)Cc2ccccc2)CC1 (configuration not stated) | -24.5 | -32.8% (inactive) | 13.3 |
| C/C(=N\NC(=O)C(c1ccncc1)N1CCOCC1)c1ccc(Br)cc1 (configuration not stated) | -18.1 | -10.9% (inactive) | 7.84 |
| O=C(COc1ccc(Br)cc1)NNC(=S)NC(=O)c1ccccc1[N+](=O)[O-] | -24.6 | -24.3% (inactive) | 11.7 |
| COc1ccc(C=C(c2nc3ccccc3s2)c2nc3ccccc3s2)cc1O | -10.5 | -13.6% (inactive) | -2.53 |
| CC(=O)c1c(C)[nH]c(C(=O)Nc2c(C)n(C)n(-c3ccccc3)c2=O)c1C | -9.7 | -2.29% (inactive) | 1.7 |
| CC(=O)Nc1ccc(-c2csc(NC(=O)C3CCN(S(=O)(=O)c4cccs4)CC3)n2)cc1 | -13.5 | -2.98% (inactive) | 16.5 |
| Cc1nc2ccc(NC(=O)c3ccc(Cl)c(S(=O)(=O)N(C)c4ccccc4)c3)cc2s1 | -11.5 | -33.3% (inactive) | -26.7 |
| COc1ccc(O)c(/C=N/NC(=O)c2ccc(OCc3cccc(Br)c3)cc2)c1 | -5.52 | -21.1% (inactive) | -32.5 |
| Cn1c(Sc2ccccc2Cl)c(C=O)c2ccccc21 | 0.328 | -13.3% (inactive) | -2.07 |
| Cc1cc(Nc2ccccc2)nc2cc(O)ccc12 | -18.8 | -18.1% (inactive) | 11.6 |
| O=C(Nc1ccc(F)cc1)c1nc[nH]c1C(=O)Nc1ccccc1[N+](=O)[O-] | -10.8 | -23.1% (inactive) | -25.1 |
| O=C(CCCN1CC=C(n2c(=O)[nH]c3ccccc32)CC1)c1ccc(F)cc1 | -13.7 | -20.4% (inactive) | -6.45 |
| CC1=NS(=O)(=O)c2cc(Cl)ccc2N1 | -9.16 | -18.6% (inactive) | -10.7 |
